The values below come from PubChem BioAssay (Tox21).

Structures are written as SMILES. Values joined by “and” are separate entries in the source; they are usually repeats but may differ in a detail not shown here. Identical values can stand only once. Results filed as inconclusive are left out. A call without a number means that no potency is given here. Active and inactive are the calls of the source. The call rests on the fitted dose curve; in most records, active means well fitted activation curve with a large enough effect in the signal ratio in the repeat runs (not every such curve was filed as active); inconclusive means weak or mixed curves, or effect the other way; inactive means no such curve, though single readings can be large or run the other way; the % refers to the signal ratio.
Potency means the concentration at half of the fitted maximal effect.

The nature of the assay: qHTS assay for small molecule agonists of the antioxidant response element (ARE) signaling pathway (AID 743202). To be noted: HepG2 ARE-bla reporter, beta-lactamase FRET, 16 h; series mostly up to 73.3 µM. The text has this: U.S. Tox21 Program National Center for Advancing Translational Sciences [NCATS] NIH Chemical Genomics Center [NCGC] U.S. Environmental Protection Agency [EPA] National Institutes of Environmental Health Sciences [NIEHS] National Toxicology Program [NTP] U.S. Food and Drug Administration [FDA] Tox21 Assay Overview: Oxidative stress has been implicated in the pathogenesis of a variety of diseases ranging from cancer to neurodegeneration. The antioxidant response element (ARE) signaling pathway plays an important role in the amelioration of oxidative stress. The CellSensor ARE-bla HepG2 cell line (Invitrogen) can be used for analyzing the Nrf2/antioxidant response signaling pathway. Nrf2 (NF-E2-related factor 2) and Nrf1 are transcription factors that bind to AREs and activate these genes. The CellSensor ARE-bla Hep G2 cell line contains a beta-lactamase reporter gene under control of the Antioxidant Response Element (ARE) stably integrated into HepG2 cells. The activation of the report gene under culture conditions can be detected by fluorescence intensity. This cell line has been used to screen the Tox21 10K compound library to identify agonists that induce oxidative stress.
Tox21 Assay Protocol Summary: The ARE-bla cells were dispensed at 2,000 cells/5 ul/well in 1536-well black wall/clear bottom plates using a Multidrop dispenser. After the assay plates were incubated at a 37 C/5% CO2 incubator for 5 hours, 23 nL of compounds dissolved in DMSO, positive controls or DMSO only was transferred to the assay plate by a pin tool. The plates were incubated at 37 C for 16 hours. After 1 uL of LiveBLAzer B/G FRET substrate was added using a Flying Reagent Dispenser, the plates were incubated at room temperature for 2 hours, and fluorescence intensity was measured by an Envision plate reader.
For `O=C1Nc2ccc(Cl)cc2C(c2ccccc2)=NC1O` (stereo not given), the Potency entry is “inactive”.

With `OCCOCCO`, the Potency result is “inactive”.

As to `N#Cc1cccnc1`, the Potency result was “inactive”.

Regarding `COC(=O)Nc1nc2ccccc2[nH]1`, the Potency result was “inactive”.

Turning to `COc1ccc(C=O)cc1OC`, the Potency result was “inactive”.

Consider `CCOP(=O)(OCC)OCC`, for which the Potency result is “inactive”.

Regarding `C=C(C)C#N`, the Potency result is “inactive”.

In the case of `ClC(Cl)(Cl)Br`, the Potency entry was “inactive”.

For the compound `CC(C)=CC1C(C(=O)OCc2cccc(Oc3ccccc3)c2)C1(C)C` (stereo not given), the Potency entry is “inactive”.

In the case of `CC(C)Nc1ccc(Nc2ccccc2)cc1`, the Potency was 27.3 µM (active).

For `CC(C)=CC1C(C(=O)OCN2C(=O)C3=C(CCCC3)C2=O)C1(C)C` (stereo not given), the Potency entry was “inactive”.

As for `NC(=O)CN1CCCC1=O`, the Potency result was “inactive”.

As for `ClCc1ccccn1`, the Potency entry was “inactive”.

Consider `CNC(=O)CSP(=S)(OC)OC`, for which the Potency entry is “inactive”.

For `CNC(=S)S`, the Potency entry is “inactive”.

In the case of `Oc1ccc(Cl)cc1Cl`, the Potency entry is “inactive”.

Consider `CC(C)(O)C#N`, for which the Potency entry is “inactive”.

With `COc1ccc(CO)cc1`, the Potency entry is “inactive”.

For `CCC/C=N/O`, the Potency result is “inactive”.

Take `CC(C)(c1ccc(OCC2CO2)cc1)c1ccc(OCC2CO2)cc1` (stereo not given): the Potency was 61.1 µM (active).

In the case of `C=CC(Cl)CCl` (stereo not given), the Potency result was “inactive”.

Take `CC(C)(O)C(=O)Nc1ccc([N+](=O)[O-])c(C(F)(F)F)c1`: the Potency is 27.9 µM (active) and 22.4 µM (active).

In the case of `CCOP(=S)(OCC)OP(=S)(OCC)OCC`, the Potency entry was “inactive”.

`CCCCOC(=O)COC(=O)c1ccccc1C(=O)OCCCC`: the Potency result is “inactive”.

Consider `CC(C)CON=O`, for which the Potency entry was “inactive”.

Turning to `[CH3][Sn]([Cl])([Cl])[Cl]`, the Potency result is “inactive”.

Turning to `Cc1ccc(N=CN(C)C=Nc2ccc(C)cc2C)c(C)c1`, the Potency result was “inactive”.

For the compound `CC1(C)C(C(=O)OC(C#N)c2cccc(Oc3ccccc3)c2)C1(C)C` (stereo not given), the Potency result was “inactive”.

For the compound `O=[N+]([O-])/N=C1\NCCN1Cc1ccc(Cl)nc1`, the Potency entry is “inactive”.

Consider `O=P(OCCCl)(OCCCl)OCCCl`, for which the Potency result is “inactive”.

In the case of `CC1=C(C(=O)Nc2ccccc2)SCCO1`, the Potency entry is “inactive”.

On to `COP(=O)(NC(C)=O)SC` (stereo not given), for which the Potency entry is “inactive”.

Take `CNC(=O)Oc1cccc2c1OC(C)(C)C2`: the Potency entry was “inactive”.

With `CN(C)c1nc(=O)n(C2CCCCC2)c(=O)n1C`, the Potency entry is “inactive”.

Regarding `ClC(Cl)=C(Cl)C(Cl)=C(Cl)Cl`, the Potency result was “inactive”.

In the case of `N#CCCCCC#N`, the Potency result was “inactive”.

`CC1(C)Cc2cccc(O)c2O1`: the Potency result is “inactive”.

In the case of `CN(C)c1ccccc1`, the Potency result was “inactive”.

In the case of `CC(C)Nc1nc(Cl)nc(NC(C)C)n1`, the Potency entry was “inactive”.

`CCOC(=O)c1ccccc1N`: the Potency result was “inactive”.
